# Assay results from the supplement of paper PMC12494721.
# Structures can show the parent of a compound that is named as a salt.
# Tests used:
# Conditions in all cases: incubation time: 27 h, anaerobic, 37 °C;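 for the amine columns active = adjusted P below 0.05 in both replicates with a change the same way and a mean fold change under 0.8 or over 1.25; inactive = the rest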
# [1] = tested on: Clostridium sporogenes DSM 1664; assay: growth (OD595) fold change vs plate DMSO controls (fold change (ratio)); higher = more growth
# In short: (§1)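 Growth is calculated as fold change against the median of the DMSO control wells on each plate. Readings at 595 nm from anaerobic mGAM cultures (96-well, 27 h, 37 °C) were blank-subtracted, background-corrected with 20 µM compound solutions in water, and converted to OD by a calibration factor of 5. Fold changes above 1.5 were recorded as NA, and results are means of 2 biological replicates.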
# Escherichia coli IAI1 [2] = assay: as above
# In short: as §1
# [3] = tested on: Klebsiella aerogenes DSM 30053; assay: as above
# In short: as §1
# [4] = tested on: Ruminococcus gnavus DSM 108212; assay: as above
# In short: as §1
# [5] = tested on: Klebsiella aerogenes DSM 30053; assay: fold change of Histamine concentration vs plate DMSO controls (fold change (ratio)); higher = more amine produced, active = hit call of the paper (significant change in both replicates, either direction)
# In short: (§2)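 Anaerobic mGAM cultures of four gut bacterial strains were grown at 37 °C for 27 h in 80 µL wells, starting at OD 0.1 before 1:1 dilution. Compounds were at 20 µM final (sweeteners 50 µM). Whole cultures were extracted with cold acetonitrile/methanol containing 0.1% formic acid and centrifuged. Amines were quantified by LC–triple-quadrupole MS (dynamic MRM) against external calibration curves and drift-corrected within batch. Each value is the fold change versus plate DMSO controls, averaged over 2 biological replicates.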
# [6] = tested on: Clostridium sporogenes DSM 1664; assay: fold change of Tryptamine concentration vs plate DMSO controls (fold change (ratio)); higher = more amine produced, active = hit call of the paper (significant change in both replicates, either direction)
# In short: as §2
# [7] = tested on: Ruminococcus gnavus DSM 108212; assay: as above
# In short: as §2
# Escherichia coli IAI1 [8] = assay: fold change of Putrescine concentration vs plate DMSO controls (fold change (ratio)); higher = more amine produced, active = hit call of the paper (significant change in both replicates, either direction)
# In short: as §2
# [9] = tested on: Klebsiella aerogenes DSM 30053; assay: as above
# In short: as §2
# Escherichia coli IAI1 [10] = assay: fold change of Cadaverine concentration vs plate DMSO controls (fold change (ratio)); higher = more amine produced, active = hit call of the paper (significant change in both replicates, either direction)
# In short: as §2
# [11] = tested on: Klebsiella aerogenes DSM 30053; assay: as above
# In short: as §2
# [12] = tested on: Ruminococcus gnavus DSM 108212; assay: fold change of 2-Phenylethylamine concentration vs plate DMSO controls (fold change (ratio)); higher = more amine produced, active = hit call of the paper (significant change in both replicates, either direction)
# In short: as §2
SMILES,growth [1],growth (Escherichia coli IAI1 [2]),growth [3],growth [4],fold change of Histamine concentration [5],fold change of Tryptamine concentration [6],fold change of Tryptamine concentration [7],fold change of Putrescine concentration (Escherichia coli IAI1 [8]),fold change of Putrescine concentration [9],fold change of Cadaverine concentration (Escherichia coli IAI1 [10]),fold change of Cadaverine concentration [11],fold change of 2-Phenylethylamine concentration [12]
CC(C)(c1ccc(O)cc1)c1ccc(O)cc1 [Bisphenol A] (20 µM),0.972,1.04,1,0.996,1.01 (inactive),0.959 (inactive),0.976 (inactive),0.981 (inactive),0.988 (inactive),0.991 (inactive),0.985 (inactive),0.942 (inactive)
COc1ccc2c(c1)c(CC(=O)OCC(=O)O)c(C)n2C(=O)c1ccc(Cl)cc1 [Acemetacin] (20 µM),0.906,1.03,0.985,1.06,0.983 (inactive),0.98 (inactive),0.964 (inactive),1.06 (inactive),1.01 (inactive),0.959 (inactive),1.01 (inactive),0.907 (inactive)
CCC1(c2ccccc2)NC(=O)N(C)C1=O (stereo not drawn) [Mephenytoin] (20 µM),0.908,1.05,1.11,1.14,0.905 (inactive),1.09 (inactive),1.02 (inactive),1.06 (inactive),1.02 (inactive),1.01 (inactive),1.02 (inactive),1.03 (inactive)
C[C@]12C=CC(=O)C=C1CC[C@H]1[C@@H]3C[C@@H](O)[C@](O)(C(=O)CO)[C@@]3(C)C[C@H](O)[C@@]12F [Triamcinolone] (20 µM),1.01,0.986,1.02,0.944,0.954 (inactive),0.918 (inactive),1.02 (inactive),0.976 (inactive),1.02 (inactive),0.994 (inactive),0.992 (inactive),1.07 (inactive)
COc1ccc2c(c1)c(CC(=O)OC/C=C(\C)CC/C=C(\C)CCC=C(C)C)c(C)n2C(=O)c1ccc(Cl)cc1 [Indometacin farnesil] (20 µM),1.02,1.04,1.06,1.16,0.986 (inactive),0.94 (inactive),1.03 (inactive),1.03 (inactive),1.01 (inactive),1.04 (inactive),0.984 (inactive),1.06 (inactive)
N[C@@H](Cc1cc(I)c(Oc2ccc(O)c(I)c2)c(I)c1)C(=O)O [Liothyronine] (20 µM),0.986,0.992,1.03,1.09,0.981 (inactive),0.991 (inactive),0.88 (inactive),0.906 (inactive),0.99 (inactive),1.02 (inactive),0.993 (inactive),0.88 (inactive)
C#C[C@]1(OC(C)=O)CC[C@H]2[C@@H]3CCC4=CC(=NO)CC[C@@H]4[C@H]3CC[C@@]21CC (mixture of isomers) [Norgestimate] (20 µM),1.25,0.998,1.01,0.991,1.01 (inactive),0.656 (inactive),0.888 (inactive),1.05 (inactive),0.985 (inactive),1.02 (inactive),0.993 (inactive),0.905 (inactive)
CC(C)(CO)[C@@H](O)C(=O)NCCCO [(D)-Panthenol] (20 µM),0.885,0.982,1.05,1.15,1.02 (inactive),0.993 (inactive),0.956 (inactive),0.964 (inactive),1.01 (inactive),1 (inactive),0.996 (inactive),0.999 (inactive)
Nc1ccc(/N=N/c2ccccc2)c(N)n1 [Phenazopyridine hydrochloride] (20 µM),1.12,0.985,0.982,1.06,0.998 (inactive),0.991 (inactive),1.02 (inactive),0.969 (inactive),0.986 (inactive),1.02 (inactive),0.994 (inactive),0.969 (inactive)
Cc1cc(C(C)(C)C)cc(C)c1CC1=NCCN1 [Xylometazoline hydrochloride] (20 µM),0.986,1.01,1.01,1.1,0.982 (inactive),1.01 (inactive),1.01 (inactive),0.986 (inactive),0.966 (inactive),0.968 (inactive),1 (inactive),0.998 (inactive)
CC(=O)CC(c1ccccc1)c1c(O)c2ccccc2oc1=O (stereo not drawn) (20 µM),1.05,0.981,1,1.15,1.01 (inactive),0.979 (inactive),0.984 (inactive),1.01 (inactive),1 (inactive),0.995 (inactive),0.99 (inactive),0.99 (inactive)
CN[C@@H]1[C@@H](O[C@H]2O[C@H](CO)[C@@H](N)[C@H](O)[C@H]2O)OC2C[C@@H](N)[C@@H](O[C@H]3[C@H](O)[C@@H](O)[C@H](N)C[C@@H]3N)OC2[C@@H]1O (stereo partly drawn) [Apramycin] (20 µM),1.18,0.982,0.996,1.03,1.05 (inactive),0.998 (inactive),0.96 (inactive),1 (inactive),1.05 (inactive),1 (inactive),1.02 (inactive),0.905 (inactive)
CC(C)[C@H](N)C(=O)OCCOCn1cnc2c(=O)nc(N)[nH]c21 [Valacyclovir hydrochloride] (20 µM),1.06,0.958,0.98,0.538,1.09 (inactive),0.989 (inactive),1.02 (inactive),0.954 (inactive),1.03 (inactive),0.987 (inactive),0.999 (inactive),0.997 (inactive)
C[C@]12CCC(=O)C=C1C=C[C@@H]1[C@@H]2CC[C@@]2(C)[C@H]1CC[C@@]21CCC(=O)O1 [Canrenone] (20 µM),1.01,1.03,1.01,1.03,0.908 (inactive),1 (inactive),1.12 (inactive),0.86 (inactive),0.967 (inactive),0.878 (inactive),1.02 (inactive),1.14 (inactive)
COc1cnc(NS(=O)(=O)c2ccc(N)cc2)nc1 [Sulfameter] (20 µM),0.997,0.976,0.981,1.35,1.01 (inactive),0.945 (inactive),1.03 (inactive),1.01 (inactive),0.996 (inactive),1.03 (inactive),0.987 (inactive),1.01 (inactive)
O=C(Oc1ccccc1)n1c(C(F)(F)F)nc2cc(Cl)c(Cl)cc21 (20 µM),0.822,0.604,0.714,0.827,1.39 (active),1.11 (inactive),0.875 (inactive),1.38 (active),0.931 (inactive),1.59 (active),0.926 (inactive),0.917 (inactive)
CCn1cc(C(=O)O)c(=O)c2cnc(N3CCNCC3)nc21 [Pipemidic acid] (20 µM),0.963,0,0.465,1.01,0.949 (inactive),1.01 (inactive),0.93 (inactive),0.313 (active),1.06 (inactive),1.81 (active),1.01 (inactive),0.934 (inactive)
C[n+]1ccccc1/C=N/O [Pralidoxime chloride] (20 µM),1.19,0.995,1.01,1.05,1.13 (inactive),1.02 (inactive),1.01 (inactive),0.968 (inactive),1.04 (inactive),1.02 (inactive),0.991 (inactive),1.01 (inactive)
CC(C(=O)O)c1ccc(C(=O)c2ccccc2)s1 (stereo not drawn) [Tiaprofenic acid] (20 µM),0.955,1.1,0.987,1.16,0.995 (inactive),0.993 (inactive),1.04 (inactive),1.08 (inactive),1.01 (inactive),0.966 (inactive),0.988 (inactive),1.07 (inactive)
CO[C@@H]1[C@@H](OC(N)=O)[C@@H](O)[C@H](Oc2ccc3c(O)c(NC(=O)c4ccc(O)c(CC=C(C)C)c4)c(=O)oc3c2C)OC1(C)C [Novobiocin sodium salt] (20 µM),1.07,0.922,0.747,0.338,0.858 (inactive),0.754 (inactive),0.176 (active),1.18 (inactive),0.986 (inactive),1.04 (inactive),1 (inactive),0.208 (active)
O=C1CN2Cc3c(ccc(Cl)c3Cl)N=C2N1 [Anagrelide] (20 µM),0.955,1.11,1.05,1.14,0.845 (inactive),1.03 (inactive),1.02 (inactive),1.05 (inactive),0.986 (inactive),1.16 (inactive),1.01 (inactive),0.962 (inactive)
Nc1ccc(C(=O)O)c(O)c1 [Aminosalicylic acid] (20 µM),1.11,1.02,1.02,0.97,1.06 (inactive),1 (inactive),0.999 (inactive),1.01 (inactive),1.01 (inactive),1.02 (inactive),0.98 (inactive),0.981 (inactive)
CCCc1cc(=O)[nH]c(=S)[nH]1 [Propylthiouracil] (20 µM),0.934,1.06,0.995,1.05,0.972 (inactive),1.03 (inactive),1.04 (inactive),1.05 (inactive),1.01 (inactive),0.974 (inactive),0.995 (inactive),1.03 (inactive)
"CC(C)NCC(O)c1ccc(O)c(O)c1 (single isomer, unassigned; (-)) [(-) Isoproterenol hydrochloride] (20 µM)",1.02,0.976,1.15,0.899,0.874 (inactive),1.03 (inactive),0.857 (inactive),1 (inactive),0.996 (inactive),0.982 (inactive),1.02 (inactive),0.814 (inactive)
